Records with an inconclusive call do not appear. Activity calls are given as the source filed them. Rule for the calls, unless noted: active = hit-call score of the fitted dose curve at least 0.9, where 1 is the maximum; inactive = score below 0.9.
Columns and labels:
[1] = molecular target: Bile acid receptor (Homo sapiens) (UniProt Q96RI1); assay: ATG_FXR_TRANS: Attagene TRANS-FACTORIAL HepG2 Assay for Farnesoid X Receptor (FXR) (AID 2282979; active = hit-call score of the fitted dose curve at least 0.9, where 1 is the maximum;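 note: hits raise reporter mRNA above DMSO so AC50 marks FXR activation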); conditions: HepG2 Attagene TRANS FXR-GAL4 reporter transcription
Chain of Bile acid receptor (Homo sapiens) (Q96RI1 whole entry, looked up, the tested form may be a part): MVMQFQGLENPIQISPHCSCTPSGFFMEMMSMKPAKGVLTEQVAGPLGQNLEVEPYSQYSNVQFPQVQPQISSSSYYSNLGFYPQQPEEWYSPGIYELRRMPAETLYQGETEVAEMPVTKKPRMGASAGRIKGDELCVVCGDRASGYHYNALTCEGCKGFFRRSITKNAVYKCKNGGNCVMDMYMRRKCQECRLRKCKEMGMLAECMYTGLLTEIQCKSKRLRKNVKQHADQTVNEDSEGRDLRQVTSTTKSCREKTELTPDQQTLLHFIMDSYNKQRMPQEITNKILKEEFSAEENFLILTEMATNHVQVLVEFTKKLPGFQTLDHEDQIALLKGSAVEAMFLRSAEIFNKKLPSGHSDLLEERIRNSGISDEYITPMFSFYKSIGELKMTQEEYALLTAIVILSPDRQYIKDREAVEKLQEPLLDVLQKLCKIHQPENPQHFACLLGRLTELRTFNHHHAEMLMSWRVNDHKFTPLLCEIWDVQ
Outline: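 HepG2 cells transiently transfected with reporter constructs in which a chimeric FXR-GAL4 protein drives a GAL4-UAS reporter; 24 h compound exposure. Reporter mRNA measured by RT-PCR, FAM labelling, HpaI digestion and capillary electrophoresis; gain-of-signal versus DMSO.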

[2] = molecular target: Oxysterols receptor LXR-alpha (Homo sapiens) (UniProt Q13133); assay: ATG_LXRa_TRANS: Attagene TRANS-FACTORIAL HepG2 Assay for human Liver X Receptor alpha (LXRa) (AID 2282980; active = hit-call score of the fitted dose curve at least 0.9, where 1 is the maximum); conditions: HepG2 Attagene TRANS reporter, LXRa transactivation
Outline: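 HepG2 cells were transiently transfected with multiplexed reporter units driven by chimeric LXRa–GAL4 fusion proteins, then dosed for 24 h. Reporter mRNA was quantified by RT-PCR, fluorescent labelling and capillary electrophoresis; gain of signal fitted against DMSO baseline.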

[3] = molecular target: Oxysterols receptor LXR-beta (Homo sapiens) (UniProt P55055); assay: ATG_LXRb_TRANS: Attagene TRANS-FACTORIAL HepG2 Assay for human Liver X Receptor beta (LXRb) (AID 2282981; active = hit-call score of the fitted dose curve at least 0.9, where 1 is the maximum); conditions: HepG2 Attagene TRANS GAL4-LXRb reporter, mRNA
Chain of Oxysterols receptor LXR-beta (Homo sapiens) (P55055 whole entry, looked up, the tested form may be a part): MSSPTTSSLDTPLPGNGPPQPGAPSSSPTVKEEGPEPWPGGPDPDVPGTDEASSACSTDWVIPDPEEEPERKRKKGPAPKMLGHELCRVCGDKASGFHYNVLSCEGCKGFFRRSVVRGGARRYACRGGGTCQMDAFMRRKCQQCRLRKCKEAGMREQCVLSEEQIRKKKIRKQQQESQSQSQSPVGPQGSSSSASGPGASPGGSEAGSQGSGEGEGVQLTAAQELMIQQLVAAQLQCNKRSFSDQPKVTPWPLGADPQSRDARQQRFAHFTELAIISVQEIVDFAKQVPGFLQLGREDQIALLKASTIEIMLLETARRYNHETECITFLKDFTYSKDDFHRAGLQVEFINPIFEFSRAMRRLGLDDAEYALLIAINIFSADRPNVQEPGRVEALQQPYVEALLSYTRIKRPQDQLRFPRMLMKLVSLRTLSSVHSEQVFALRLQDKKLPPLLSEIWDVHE
Outline: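 After 24 h of chemical treatment, transfected HepG2 cells yield total RNA; reporter cDNA is PCR-amplified, FAM-labelled, HpaI-cut and run on capillary electrophoresis. Signal reflects chimeric LXRb-Gal4 activity on GAL4-UAS reporters.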

[4] = ATG_M_06_TRANS: Attagene TRANS-FACTORIAL HepG2 Assay for M06 Transcription Factor (Internal Marker) (AID 2282983; active = hit-call score of the fitted dose curve at least 0.9, where 1 is the maximum;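 note: reporter transcript level by RT-PCR then capillary electrophoresis fluorescence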); conditions: HepG2 Attagene TRANS M06 internal marker reporter
Outline: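 In this multiplexed HepG2 system, compounds are incubated 24 h with cells carrying GAL4-UAS reporter units. Reporter RNA is amplified and resolved by capillary electrophoresis, and induction is scored against DMSO.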

[5] = ATG_M_32_TRANS: Attagene TRANS-FACTORIAL HepG2 Assay for M32 Transcription Factor (Internal Marker) (AID 2282984; active = hit-call score of the fitted dose curve at least 0.9, where 1 is the maximum;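 note: transcript level of a background control reporter unit measured by RT-PCR and capillary electrophoresis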); conditions: HepG2 Attagene TRANS M32 internal marker reporter
Outline: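 Cell-based TRANS-format assay in HepG2: exogenous chimeric GAL4 reporter units transiently expressed, compounds applied 24 h. Reporter mRNA detected by RT-PCR plus capillary electrophoresis; this readout is an internal background marker.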

[6] = molecular target: Nuclear receptor subfamily 4 group A member 2 (Homo sapiens) (UniProt P43354); assay: ATG_NURR1_TRANS: Attagene TRANS-FACTORIAL HepG2 Assay for human Nuclear Receptor Related Protein 1 (NURR1) (AID 2282985; active = hit-call score of the fitted dose curve at least 0.9, where 1 is the maximum); conditions: HepG2 Attagene TRANS reporter, mRNA readout
Chain of Nuclear receptor subfamily 4 group A member 2 (Homo sapiens) (P43354 whole entry, looked up, the tested form may be a part): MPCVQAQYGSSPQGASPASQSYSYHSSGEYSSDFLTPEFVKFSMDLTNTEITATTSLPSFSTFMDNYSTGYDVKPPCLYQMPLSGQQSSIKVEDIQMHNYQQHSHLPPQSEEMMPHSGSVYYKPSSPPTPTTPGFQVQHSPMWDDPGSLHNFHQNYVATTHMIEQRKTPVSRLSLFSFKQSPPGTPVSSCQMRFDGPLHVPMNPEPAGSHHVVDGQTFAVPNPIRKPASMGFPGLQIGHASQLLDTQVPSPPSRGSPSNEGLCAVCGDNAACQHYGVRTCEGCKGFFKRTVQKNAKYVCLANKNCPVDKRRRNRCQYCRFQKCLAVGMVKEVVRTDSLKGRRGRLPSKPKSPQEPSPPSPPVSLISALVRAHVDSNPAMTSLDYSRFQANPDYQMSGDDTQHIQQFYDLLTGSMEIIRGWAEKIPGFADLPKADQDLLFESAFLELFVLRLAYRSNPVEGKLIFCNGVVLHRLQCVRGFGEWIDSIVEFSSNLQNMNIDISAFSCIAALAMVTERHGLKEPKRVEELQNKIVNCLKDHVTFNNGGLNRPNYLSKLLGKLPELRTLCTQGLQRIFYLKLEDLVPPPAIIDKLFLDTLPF
Outline: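 Measures transcriptional activation by an exogenous NR-Gal4 chimera in transfected HepG2 liver cells. After 24 h, reporter RNA is reverse-transcribed, amplified and resolved by capillary electrophoresis; DMSO defines baseline.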

[7] = molecular target: Transcriptional activator Myb (Homo sapiens) (UniProt P10242); assay: ATG_Myb_CIS: Attagene CIS-FACTORIAL HepG2 Assay for human Myeloblastosis (Myb) Proto-Oncogene Transcription Factor (AID 2282986); conditions: HepG2 Attagene CIS-FACTORIAL Myb reporter transcription; actives raise or lower the signal
Chain of Transcriptional activator Myb (Homo sapiens) (P10242 whole entry, looked up): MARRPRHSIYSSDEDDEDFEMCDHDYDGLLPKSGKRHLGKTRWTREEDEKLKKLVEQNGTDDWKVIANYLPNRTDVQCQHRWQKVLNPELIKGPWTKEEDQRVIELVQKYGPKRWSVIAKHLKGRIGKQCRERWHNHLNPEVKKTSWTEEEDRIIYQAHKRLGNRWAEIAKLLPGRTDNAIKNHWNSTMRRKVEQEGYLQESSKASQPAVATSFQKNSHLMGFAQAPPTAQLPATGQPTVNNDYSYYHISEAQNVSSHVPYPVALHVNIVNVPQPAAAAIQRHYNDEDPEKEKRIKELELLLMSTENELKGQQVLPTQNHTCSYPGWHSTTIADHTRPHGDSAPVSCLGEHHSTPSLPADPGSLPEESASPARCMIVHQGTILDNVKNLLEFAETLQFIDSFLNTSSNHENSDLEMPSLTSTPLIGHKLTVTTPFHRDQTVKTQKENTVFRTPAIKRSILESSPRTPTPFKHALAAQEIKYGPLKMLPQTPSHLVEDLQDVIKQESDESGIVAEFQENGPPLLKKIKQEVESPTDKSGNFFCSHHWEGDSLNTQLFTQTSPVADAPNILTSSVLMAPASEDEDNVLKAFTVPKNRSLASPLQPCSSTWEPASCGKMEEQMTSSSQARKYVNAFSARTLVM
Outline: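 Steps: transfect HepG2 with cis-regulated reporter units; dose with chemical for 24 h; isolate RNA, reverse-transcribe, PCR-amplify and FAM-label reporter sequences; digest with HpaI; resolve by capillary electrophoresis. Activity fitted in both directions relative to DMSO.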

[8] = molecular target: Nuclear respiratory factor 1 (Homo sapiens) (UniProt Q16656); assay: ATG_NRF1_CIS: Attagene CIS-FACTORIAL HepG2 Assay for human Nuclear Respiratory Factor 1 (NRF1) Orphan Gene (AID 2282987); conditions: HepG2 NRF1 cis-element reporter, Attagene multiplex; actives raise or lower the signal
Chain of Nuclear respiratory factor 1 (Homo sapiens) (Q16656 whole entry, looked up, the tested form may be a part): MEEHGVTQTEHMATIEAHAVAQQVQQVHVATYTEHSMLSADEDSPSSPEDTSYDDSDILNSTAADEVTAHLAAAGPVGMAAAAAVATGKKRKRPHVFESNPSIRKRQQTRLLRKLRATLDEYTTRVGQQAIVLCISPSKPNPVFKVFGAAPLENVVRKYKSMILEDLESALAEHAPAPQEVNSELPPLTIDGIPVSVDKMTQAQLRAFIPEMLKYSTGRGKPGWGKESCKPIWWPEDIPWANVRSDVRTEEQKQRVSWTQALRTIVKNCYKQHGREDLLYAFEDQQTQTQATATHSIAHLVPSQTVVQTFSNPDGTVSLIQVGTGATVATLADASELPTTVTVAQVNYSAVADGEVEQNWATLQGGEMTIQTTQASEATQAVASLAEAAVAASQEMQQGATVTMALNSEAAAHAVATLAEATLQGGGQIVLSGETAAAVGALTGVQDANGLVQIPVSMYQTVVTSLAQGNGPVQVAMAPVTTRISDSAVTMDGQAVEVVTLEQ
Outline: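 Fluorescence intensity of labelled reporter cDNA fragments, resolved by capillary electrophoresis, served as readout for NRF1 cis-element activity. Transiently transfected HepG2 cells were dosed for 24 hours; activity in either direction was fitted against DMSO negative control.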

[9] = ATG_NFI_CIS: Attagene CIS-FACTORIAL HepG2 Assay for human Nuclear Factor I (NFI) (AID 2282989); conditions: HepG2 cis-regulatory reporter, NFI response element transcription; actives raise or lower the signal
Outline: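 After transient transfection of HepG2 with cis-promoter reporter constructs and 24 h dosing, RNA is reverse-transcribed, amplified, 6-FAM end-labelled and HpaI-digested before capillary analysis. Bidirectional curve fitting against DMSO.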

[10] = molecular target: Myc proto-oncogene protein (Homo sapiens) (UniProt P01106); assay: ATG_Myc_CIS: Attagene CIS-FACTORIAL HepG2 Assay for human Myelocytomatosis (Myc) Proto-Oncogene Transcription Factor (AID 2282990); conditions: HepG2, Attagene cis-reporter transcription factor activity; actives raise or lower the signal
Chain of Myc proto-oncogene protein (Homo sapiens) (P01106 whole entry, looked up, the tested form may be a part): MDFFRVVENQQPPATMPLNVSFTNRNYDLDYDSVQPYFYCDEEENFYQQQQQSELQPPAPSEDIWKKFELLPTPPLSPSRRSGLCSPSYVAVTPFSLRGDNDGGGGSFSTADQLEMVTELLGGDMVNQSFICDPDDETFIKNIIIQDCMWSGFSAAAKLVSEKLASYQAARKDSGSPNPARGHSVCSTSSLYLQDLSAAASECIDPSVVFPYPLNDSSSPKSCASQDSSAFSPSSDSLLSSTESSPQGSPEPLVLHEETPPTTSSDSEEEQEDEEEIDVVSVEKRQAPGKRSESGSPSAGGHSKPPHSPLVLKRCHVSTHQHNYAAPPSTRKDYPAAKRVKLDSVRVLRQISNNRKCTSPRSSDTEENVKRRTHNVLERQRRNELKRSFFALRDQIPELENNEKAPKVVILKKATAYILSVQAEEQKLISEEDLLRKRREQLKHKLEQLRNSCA
Outline: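 After 24 h chemical treatment of HepG2 cells carrying multiplexed cis-regulated reporter constructs, reporter transcripts quantified by RT-PCR and capillary electrophoresis of fluorescent fragments. Gain or loss fitted against DMSO baseline.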

[11] = ATG_NF_kB_CIS: Attagene CIS-FACTORIAL HepG2 Assay for human Nuclear Factor Kappa B (NF-kB) (AID 2282991); conditions: HepG2 Attagene cis-factorial NF-kB reporter mRNA; actives raise or lower the signal
Outline: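 Endogenous transcription factor activity in HepG2 was captured via cis-regulated reporter constructs; after 24 h dosing, reporter mRNA was reverse-transcribed, amplified, fluorescently labelled and sized by capillary electrophoresis, with activity fitted bidirectionally relative to DMSO.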

[12] = ATG_NRF2_ARE_CIS: Attagene CIS-FACTORIAL HepG2 Assay for human Nuclear Factor Erythroid 2 Related Factor 2 (NFR2) response to Antioxidant Response Elements (ARE) (AID 2282992); conditions: HepG2 Attagene ARE/NRF2 reporter, transcription factor activity; actives raise or lower the signal
Outline: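 Endogenous transcription factor activity in human liver HepG2 cells is tracked via a cis-element-driven reporter within a multiplexed set. mRNA induction is read by RT-PCR and capillary electrophoresis after 24 h, with DMSO as baseline.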

[13] = ATG_Oct_MLP_CIS: Attagene CIS-FACTORIAL HepG2 Assay for human Octamer-Binding Transcription Factor (Oct) (AID 2282993); conditions: HepG2 Attagene cis-factorial Oct reporter, mRNA; actives raise or lower the signal
Outline: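 Cells of the HepG2 line express promoter-controlled reporter sequences whose mRNA levels, after 24 h treatment, are measured by RT-PCR and capillary electrophoresis. Increases and decreases are scored relative to DMSO.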

[14] = BSK_3C_TissueFactor: BioMAP Diversity Plus: 3C Assay for Tissue Factor Biomarker Activity (AID 2282997); conditions: BioMAP 3C HUVEC, tissue factor biomarker readout; actives raise or lower the signal
Outline: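 Readout: Tissue Factor ELISA. Cells: human primary umbilical vein endothelium. Time: 24 h after dosing. Analysis: bidirectional fit, DMSO baseline.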

[15] = BSK_3C_uPAR: BioMAP Diversity Plus: 3C Assay for Urokinase-type plasminogen activator receptor (uPAR) Biomarker Activity (AID 2282998); conditions: BioMAP 3C HUVEC, uPAR biomarker ELISA; actives raise or lower the signal
Outline: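 Endothelial primary cells of human umbilical vein origin received test chemical; 24 h later uPAR was assayed by ELISA. Fitting was bidirectional, DMSO as negative control.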

[16] = BSK_3C_VCAM1: BioMAP Diversity Plus: 3C Assay for Vascular cell adhesion molecule 1 (VCAM1) Biomarker Activity (AID 2282999); conditions: BioMAP 3C HUVEC, VCAM1 ELISA, cytokine-stimulated; actives raise or lower the signal
Outline: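 Activity fitted in both directions relative to DMSO, with ELISA measurement of the surface marker on primary HUVEC (3C) at 24 h post-treatment; parallel SRB staining (0.1% SRB, TCA-fixed, 560 nm) flagged overt cytotoxicity.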

[17] = molecular target: Glucocorticoid receptor (Homo sapiens) (UniProt P04150); assay: ATG_GR_TRANS: Attagene TRANS-FACTORIAL HepG2 Assay for human Glucocorticoid Receptor (GR) (AID 2282978; active = hit-call score of the fitted dose curve at least 0.9, where 1 is the maximum;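 note: activators score as hits since higher reporter transcript over DMSO is fitted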); conditions: HepG2 Attagene TRANS GR reporter, mRNA transcription
Chain of Glucocorticoid receptor (Homo sapiens) (P04150 whole entry, looked up, the tested form may be a part): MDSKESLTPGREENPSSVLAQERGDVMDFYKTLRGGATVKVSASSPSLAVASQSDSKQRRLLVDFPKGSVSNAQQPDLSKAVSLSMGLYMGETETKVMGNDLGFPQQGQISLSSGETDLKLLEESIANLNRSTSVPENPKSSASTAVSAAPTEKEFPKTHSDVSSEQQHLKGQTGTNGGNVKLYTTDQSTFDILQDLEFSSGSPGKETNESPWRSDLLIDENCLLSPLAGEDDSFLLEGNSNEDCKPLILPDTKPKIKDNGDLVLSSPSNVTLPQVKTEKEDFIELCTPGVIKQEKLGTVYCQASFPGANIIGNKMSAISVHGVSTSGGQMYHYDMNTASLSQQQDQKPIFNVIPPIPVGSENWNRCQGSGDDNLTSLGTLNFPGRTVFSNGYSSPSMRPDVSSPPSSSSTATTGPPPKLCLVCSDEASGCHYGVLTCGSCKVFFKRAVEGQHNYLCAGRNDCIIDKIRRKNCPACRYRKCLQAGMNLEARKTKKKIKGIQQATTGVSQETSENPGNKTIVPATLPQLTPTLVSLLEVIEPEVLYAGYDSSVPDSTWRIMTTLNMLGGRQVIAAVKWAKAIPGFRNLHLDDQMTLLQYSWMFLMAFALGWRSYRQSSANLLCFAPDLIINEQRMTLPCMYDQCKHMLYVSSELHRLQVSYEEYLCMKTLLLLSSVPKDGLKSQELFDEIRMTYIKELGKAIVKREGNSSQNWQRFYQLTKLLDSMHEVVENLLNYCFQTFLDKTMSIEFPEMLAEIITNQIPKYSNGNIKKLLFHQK
Outline: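 In this trans-factorial format, exogenous NR-GAL4 chimeric proteins in transfected HepG2 cells regulate GAL4-UAS reporter transcription. After 24 h treatment, reporter mRNA induction relative to DMSO is read by RT-PCR and capillary electrophoresis.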

[18] = molecular target: Cellular tumor antigen p53 (Homo sapiens) (UniProt P04637); assay: ATG_p53_CIS: Attagene CIS-FACTORIAL HepG2 Assay for human p53 Transcription Factor (AID 2282994); conditions: HepG2 p53 cis-element reporter, Attagene mRNA; actives raise or lower the signal
Chain of Cellular tumor antigen p53 (Homo sapiens) (P04637 whole entry, looked up, the tested form may be a part): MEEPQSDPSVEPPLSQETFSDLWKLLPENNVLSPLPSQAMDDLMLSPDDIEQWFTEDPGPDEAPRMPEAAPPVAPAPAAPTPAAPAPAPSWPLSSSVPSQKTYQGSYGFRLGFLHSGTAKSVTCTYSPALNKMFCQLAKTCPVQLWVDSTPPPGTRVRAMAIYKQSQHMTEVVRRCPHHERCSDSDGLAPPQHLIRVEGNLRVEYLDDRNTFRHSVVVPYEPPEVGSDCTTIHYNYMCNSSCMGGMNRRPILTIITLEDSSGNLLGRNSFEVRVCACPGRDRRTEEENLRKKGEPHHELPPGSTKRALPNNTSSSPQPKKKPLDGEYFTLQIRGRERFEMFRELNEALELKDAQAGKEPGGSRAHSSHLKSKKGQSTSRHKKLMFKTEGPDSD
Outline: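 Steps: transfect HepG2 with multiplexed cis reporter constructs; dose chemicals 24 h; extract RNA, reverse-transcribe, PCR-amplify reporter sequences; FAM-label, HpaI-digest, resolve fragments by CE. Activity fitted both directions relative to DMSO.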

[19] = molecular target: Hepatocyte nuclear factor 4-alpha (Homo sapiens) (UniProt P41235); assay: ATG_HNF4a_TRANS: Attagene TRANS-FACTORIAL HepG2 Assay for human Hepatocyte Nuclear Factor 4 alpha (HNF4a) (AID 2282982; active = hit-call score of the fitted dose curve at least 0.9, where 1 is the maximum); conditions: HepG2 HNF4a transactivation reporter, mRNA readout
Chain of Hepatocyte nuclear factor 4-alpha (Homo sapiens) (P41235 whole entry, looked up): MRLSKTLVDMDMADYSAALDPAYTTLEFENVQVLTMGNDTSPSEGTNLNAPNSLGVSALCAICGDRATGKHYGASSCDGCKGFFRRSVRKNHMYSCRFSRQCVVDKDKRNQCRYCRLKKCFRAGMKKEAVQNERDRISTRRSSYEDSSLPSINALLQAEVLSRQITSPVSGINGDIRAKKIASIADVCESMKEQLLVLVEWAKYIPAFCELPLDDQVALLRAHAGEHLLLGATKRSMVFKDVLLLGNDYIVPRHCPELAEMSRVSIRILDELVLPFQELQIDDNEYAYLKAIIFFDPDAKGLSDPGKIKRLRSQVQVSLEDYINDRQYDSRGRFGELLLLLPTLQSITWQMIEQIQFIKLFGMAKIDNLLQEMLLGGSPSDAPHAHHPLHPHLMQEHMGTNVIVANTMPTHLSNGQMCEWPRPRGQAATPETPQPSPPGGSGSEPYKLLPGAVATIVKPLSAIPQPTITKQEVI
Outline: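 Multiplexed reporter assay: transfected HepG2, 24 h exposure, total RNA → oligo(dT) RT → PCR → 6-FAM extension → HpaI digest → CE fluorescence. DMSO = negative control.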

Measured: AC50

CC(C)C(=O)OCCc1ccccc1
not listed: [17] | [18] | [19]
inactive: all other assays above

Cc1cc(=O)[nH]c(=O)[nH]1
inactive: [17] | [4] | [7] | [8] | [9] | [10] | [11] | [12] | [13] | [18]

C=CC(=O)OCCCCCCCC(C)C
active: [12] 58 µM | [13] 121 µM | [14] 20 µM | [16] 13 µM
not listed: [2] | [5] | [6] | [17] | [19]
inactive: all other assays above

CCCCCC(=O)OCC
inactive: [1] | [2] | [7] | [8] | [9] | [10] | [11] | [12] | [13] | [18]

CCOC(=O)OC(=O)OCC
not listed: [5] | [9] | [14] | [15] | [16] | [17]
inactive: all other assays above

CCCCC(=O)O
not listed: [2] | [11] | [14] | [15] | [16] | [17]
inactive: all other assays above

C=CCNCC=C
inactive: [17] | [19] | [5] | [6] | [7] | [9] | [10] | [12] | [13] | [18]

CC1(C)C(=O)N(CO)C(=O)N1CO
active: [12] 26.1 µM
not listed: [5] | [6] | [14] | [15] | [16] | [17]
inactive: all other assays above

CCCCNS(=O)(=O)c1ccccc1
not listed: [2] | [6] | [9] | [14] | [15] | [16] | [17]
inactive: all other assays above

CCCCCCCCCCCC(=O)N(C)CC(=O)O
active: [12] 97.5 µM
not listed: [1] | [2] | [3] | [6] | [11] | [18] | [19]
inactive: all other assays above

Cc1cc(C)n(CO)n1
inactive: [1] | [3] | [4] | [5] | [7] | [8] | [9] | [12] | [13] | [18]

CC(=O)OCC=C(C)C
not listed: [1] | [2] | [3] | [5] | [6] | [14] | [15] | [16]
inactive: all other assays above

CC1CCC(=O)C1=O (stereo not drawn)
inactive: [17] | [6] | [7] | [8] | [9] | [10] | [12] | [13]

CCC(C)C(=O)OCCc1ccccc1 (stereo not drawn)
not listed: [2] | [5] | [6] | [8] | [14] | [15] | [16] | [17]
inactive: all other assays above

C1CCSC1
not listed: [14] | [15] | [16] | [17]
inactive: all other assays above

COCC(=O)O
not listed: [1] | [2] | [3] | [4] | [11] | [14] | [15] | [16]
inactive: all other assays above

CC1(C)CC(O)CC(C)(C)N1[O]
active: [12] 26.6 µM
not listed: [2] | [5] | [17] | [18]
inactive: all other assays above

CC(=O)c1ccccc1O
not listed: [4] | [6] | [8] | [14] | [15] | [16] | [17] | [19]
inactive: all other assays above

CC1CCC(C(C)(C)S)C(=O)C1 (stereo not drawn)
not listed: [14] | [15] | [16] | [17]
inactive: all other assays above

CC(=O)c1ccc(S(=O)(=O)NC(=O)NC2CCCCC2)cc1
inactive: [17] | [6] | [7] | [8] | [9] | [11] | [12] | [13] | [18]

Cc1ccc(C)c(OCCCC(C)(C)C(=O)O)c1
not listed: [1] | [6] | [11] | [14] | [15] | [16] | [17] | [18]
inactive: all other assays above

CCCCCCO
not listed: [1] | [2] | [5] | [11] | [14] | [15] | [16] | [17]
inactive: all other assays above

CC(C=O)c1ccccc1 (stereo not drawn)
not listed: [2] | [3] | [11] | [14] | [15] | [16] | [17]
inactive: all other assays above

From PubChem BioAssay (EPA / NIEHS)
